Source: PubChem BioAssay (NCATS)
Records with an inconclusive call do not appear. A call without a number means that no potency is given here. Active and inactive are the calls of the source. The call rests on the fitted dose curve; in most records, active means well fitted inhibition curve with a large enough effect in the repeat runs; inconclusive means weak or mixed curves; inactive means flat fitted curve, though single readings scatter.

The compounds below were run against Cytochrome P450 2D6 (Homo sapiens) (UniProt P10635) (assay: Cytochrome P450 family 2 subfamily D member 6 (CYP2D6) small molecule antagonists: luciferase biochemical (cell-free) qHTS assay (AID 1645840; further: nearly all actives have a fitted effect of over 55% in size)). Conditions: P450-Glo CYP2D6 enzyme, luciferin luminescence, 1 h; series mostly up to 57.4 µM.
Procedure: National Center for Advancing Translational Sciences [NCATS] Assay Overview: Cytochrome P450 (CYP) enzymes are membrane-bound hemeproteins that play a key role in metabolism of drugs and xenobiotics. Assaying the effect of chemicals on CYP isozymes is useful to minimize the adverse drug reactions and toxicities in drug development process. Chemical compounds were tested for their effect on CYP enzyme activities by using P450-Glo (TM) screening systems (Promega Corporation, Madison, WI). These systems provide a luminescent method containing proluciferin substrates and are converted to luciferin products by CYP isozymes. The luciferin products formed are detected with a luciferin detection reagent, and the amount of light produced is proportional to CYP activity. P450-Glo (TM) CYP2D6 screening system (Catalog. No. V9890) was used to detect the compounds that interfere in CYP2D6 activity.
Assay Protocol Summary: Two ul of enzyme-substrate mix was dispensed into medium binding white/solid 1536-well plates (Greiner Bio-One North America Inc., Monroe, NC) using a Flying Reagent Dispenser (FRD, Aurora Discovery, San Diego, CA). […] The assay plates were incubated at room temperature for 10 min. Then 2 ul of NADPH regeneration solution was added to each well of the assay plates using an FRD and incubated at room temperature for 1 h. The reaction was stopped by adding 4 ul of detection reagent using an FRD and after 20 min incubation at room temperature, the luminescence signal was measured using a ViewLux plate reader (Perkin Elmer, Shelton, CT). Data were expressed as relative luminescence units.
Potency means the concentration at half of the fitted maximal effect.

Sequence of Cytochrome P450 2D6 (Homo sapiens) (P10635 whole entry, looked up): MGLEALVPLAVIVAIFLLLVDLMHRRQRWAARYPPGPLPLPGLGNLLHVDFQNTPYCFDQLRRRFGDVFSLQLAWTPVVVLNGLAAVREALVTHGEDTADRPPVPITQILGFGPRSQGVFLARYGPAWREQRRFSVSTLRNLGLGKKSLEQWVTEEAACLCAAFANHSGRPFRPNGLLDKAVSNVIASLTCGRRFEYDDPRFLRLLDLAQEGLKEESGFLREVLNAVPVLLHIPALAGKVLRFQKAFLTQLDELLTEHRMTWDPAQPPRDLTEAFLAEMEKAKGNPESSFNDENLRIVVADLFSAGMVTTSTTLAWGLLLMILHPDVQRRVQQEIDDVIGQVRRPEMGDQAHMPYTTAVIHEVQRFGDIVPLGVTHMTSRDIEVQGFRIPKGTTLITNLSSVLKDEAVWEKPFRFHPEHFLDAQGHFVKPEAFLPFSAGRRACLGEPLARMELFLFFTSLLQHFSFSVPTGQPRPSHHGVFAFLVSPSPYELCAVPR

Question: `C[C@H](O)C(=O)Nc1c(I)c(C(=O)NC(CO)CO)c(I)c(C(=O)NC(CO)CO)c1I` was tested. Which Potency did it give?
Answer: inactive

Question: How did the Potency turn out when `CCOC(=O)OC(C)OC1=C(C(=O)Nc2ccccn2)N(C)S(=O)(=O)c2ccccc21` (stereo not given) was run?
Answer: inactive

Question: For `COc1c2occc2c(OC)c2c(=O)cc(C)oc12`, which Potency is on record?
Answer: 15.5 µM (active)

Question: How did the Potency turn out when `CCN1CCN(c2cc3c(cc2F)c(=O)c(C(=O)O)cn3C2CC2)CC1` was run?
Answer: inactive

Question: With `CCN(CC)C(=O)N1CCN(C)CC1` as the compound, how does the Potency read?
Answer: inactive

Question: How did the Potency turn out when `Cc1ccc(C(=O)C(C)CN2CCCCC2)cc1` (stereo not given) was run?
Answer: 1.74 µM (active)

Question: With `CC1=C(C(=O)O)N2C(=O)[C@@H](NC(=O)[C@H](N)c3ccc(O)cc3)[C@H]2SC1` as the compound, how does the Potency read?
Answer: inactive

Question: `Cc1ncc(CSSCc2cnc(C)c(O)c2CO)c(CO)c1O` was tested. Which Potency did it give?
Answer: 7.76 µM (active)

Question: `OC[C@@H](O)[C@@H](O[C@@H]1O[C@H](CO)[C@H](O)[C@H](O)[C@H]1O)[C@H](O)[C@@H](O)CO` was tested. Which Potency did it give?
Answer: inactive

Question: With `O=C(CCN1CCC(c2ccccc2)C1)c1ccc2c(c1)OCCO2` (stereo not given) as the compound, how does the Potency read?
Answer: 0.977 µM (active)

Question: `CC(O)(P(=O)(O)O)P(=O)(O)O` was tested. Which Potency did it give?
Answer: inactive

Question: How did the Potency turn out when `c1ccc(CNCCNCc2ccccc2)cc1` was run?
Answer: 0.692 µM (active)

Question: Which Potency does the source give for `O=C(OCC(O)CO)c1ccccc1Nc1ccnc2cc(Cl)ccc12` (stereo not given) here?
Answer: 8.71 µM (active)

Question: How did the Potency turn out when `C#C[C@]1(OC(C)=O)CC[C@H]2[C@@H]3CCC4=C[C@@H](OC(C)=O)CC[C@@H]4[C@H]3CC[C@@]21C` was run?
Answer: inactive

Question: With `CCCCOc1ccc(C(=O)CCN2CCCCC2)cc1` as the compound, how does the Potency read?
Answer: 4.9 µM (active)

Question: `CC1(C)O[C@@H]2C[C@H]3[C@@H]4C[C@H](F)C5=CC(=O)C=C[C@]5(C)[C@H]4[C@@H](O)C[C@]3(C)[C@]2(C(=O)CO)O1` was tested. Which Potency did it give?
Answer: inactive

Question: Which Potency does the source give for `CN1C(CCl)Nc2cc(Cl)c(S(N)(=O)=O)cc2S1(=O)=O` (stereo not given) here?
Answer: inactive

Question: With `COC1=CC(=O)C[C@@H](C)[C@]12Oc1c(Cl)c(OC)cc(OC)c1C2=O` as the compound, how does the Potency read?
Answer: inactive

Question: For `CC(=O)Oc1ccc(C(=C2CCCCC2)c2ccc(OC(C)=O)cc2)cc1`, which Potency is on record?
Answer: 15.5 µM (active)

Question: For `CC(=O)OCC(=O)[C@@]1(O)[C@H](C)C[C@H]2[C@@H]3CCC4=CC(=O)C=C[C@]4(C)[C@@]3(F)[C@@H](O)C[C@@]21C`, which Potency is on record?
Answer: inactive

Question: For `CN1CCCC(CC2c3ccccc3Sc3ccccc32)C1` (stereo not given), which Potency is on record?
Answer: 0.0692 µM (active)

Question: For `CC[N+](CC)(CCNC(=O)C(=O)NCC[N+](CC)(CC)Cc1ccccc1Cl)Cc1ccccc1Cl`, which Potency is on record?
Answer: 15.5 µM (active)

Question: How did the Potency turn out when `CC1(C)OC[C@@H](COC(=O)CCc2ccc(OC[C@@H](O)CNCCNC(=O)N3CCOCC3)cc2)O1` was run?
Answer: inactive

Question: With `COC(=O)C1=C(C)NC(C)=C(C(=O)O[C@@H]2CCCN(Cc3ccccc3)C2)[C@@H]1c1cccc([N+](=O)[O-])c1` as the compound, how does the Potency read?
Answer: 6.92 µM (active)

Question: `CCCCCCCCCCCCCCNCCO` was tested. Which Potency did it give?
Answer: 6.17 µM (active)

Question: Which Potency does the source give for `C[C@@H]1C[C@H]2[C@@H]3CCC4=CC(=O)C=C[C@]4(C)[C@@]3(F)[C@@H](O)C[C@]2(C)[C@H]1C(=O)CO` here?
Answer: inactive

Question: Which Potency does the source give for `CCCCC(=O)O[C@]1(C(=O)CO)CC[C@H]2[C@@H]3CCC4=CC(=O)CC[C@]4(C)[C@H]3[C@@H](O)C[C@@]21C` here?
Answer: inactive

Question: `CCCCC(CC)CN=C(N)NC(N)=NCCCCCCN=C(N)NC(N)=NCC(CC)CCCC` (stereo not given) was tested. Which Potency did it give?
Answer: 0.617 µM (active)

Question: Which Potency does the source give for `CCN1CCCC1=O` here?
Answer: inactive

Question: `COc1cccc(CCc2ccccc2OCC(CN(C)C)OC(=O)CCC(=O)O)c1` (stereo not given) was tested. Which Potency did it give?
Answer: 0.195 µM (active)

Question: With `NC(=O)C(=O)N/N=C/c1ccc([N+](=O)[O-])o1` as the compound, how does the Potency read?
Answer: 6.17 µM (active)

Question: For `CN1CCN(C(c2ccccc2)c2ccccc2)CC1`, which Potency is on record?
Answer: 4.9 µM (active)

Question: How did the Potency turn out when `NC[C@H]1O[C@H](O[C@H]2[C@H](O)[C@@H](O[C@H]3O[C@H](CO)[C@@H](O)[C@H](N)[C@H]3O)[C@H](N)C[C@@H]2N)[C@H](N)[C@@H](O)[C@@H]1O` was run?
Answer: inactive

Question: `NC(=O)CC[C@@H]1NC(=O)[C@H](Cc2ccccc2)NC(=O)[C@H](Cc2ccc(O)cc2)NC(=O)CCSSC[C@@H](C(=O)N2CCC[C@H]2C(=O)N[C@@H](CCCN=C(N)N)C(=O)NCC(N)=O)NC(=O)[C@H](CC(N)=O)NC1=O` was tested. Which Potency did it give?
Answer: inactive

Question: How did the Potency turn out when `CCN(CC)CCNC(=O)COc1ccc(Cl)cc1` was run?
Answer: 13.8 µM (active)

Question: With `C/C=C/c1ccc(OC)cc1` as the compound, how does the Potency read?
Answer: inactive

Question: For `CCCCCCCCCCCCCCCC[N+](C)(C)CCN(Cc1ccc(OC)cc1)c1ncccn1`, which Potency is on record?
Answer: 5.49 µM (active)

Question: How did the Potency turn out when `COc1ccc(C2C(=O)c3ccccc3C2=O)cc1` was run?
Answer: inactive

Question: For `CCCCC1=NC2(CCCC2)C(=O)N1Cc1ccc(-c2ccccc2-c2nn[nH]n2)cc1`, which Potency is on record?
Answer: inactive

Question: For `CCCC(=O)O[C@]1(C(=O)CO)CC[C@H]2[C@@H]3CCC4=CC(=O)CC[C@]4(C)[C@H]3[C@@H](O)C[C@@]21C`, which Potency is on record?
Answer: inactive
